# Results reported in the supplement of paper PMC10849652.
# The full data set covers some 8,800 targets. This sample favours those with a hit. About 0.5% of all pairs of compound and target were hits. Values without a mark were called inactive.
# Columns and labels:
# Assay in all cases: log2 fold change, soluble protein after heating vs DMSO (PISA); higher = thermal stabilisation; K562 lysate, 10 uM; active = over 0.2 and 3.5 SD of the protein, either way, in both replicates (recomputed)
# [1] = compound: C1=CC=C(C=C1)[C@H](COC2=CC3=C(C=C2)NC(=O)N3)NC(=O)C4=CC=CN(C4=O)CC5=CC(=C(C=C5)F)F
# In short: (§1)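 Following dounce homogenisation of K562 pellets in PBS pH 7.4 with 1 mM MgCl2, crude extract at 1 mg/mL protein was incubated for 30 min with 10 μM compound. Aliquots were then heated for 3 min over 48°C-58°C and pooled, NP-40 was added to 0.5% at 4°C, and soluble protein was recovered as the supernatant at 21,000xg for 90 min. Channel-sum-equalised TMTpro 16plex LC-MS/MS quantified this protein. Each value, from duplicates, is a log-two fold change in thermal stability relative to solvent controls.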
# [2] = compound: CC1=C(SC2=C1C(=N[C@H](C3=NN=C(N32)C)CC(=O)N)C4=CC=C(C=C4)Cl)C
# In short: as §1
# [3] = compound: CC1=C2C(=CC=C1)N=C(N(C2=O)C3=CC=CC=C3C)CN4C=NC5=C(N=CN=C54)N
# In short: as §1
# [4] = compound: Cc1sc2c(c1C)C(c1ccc(Cl)cc1)=N[C@@H](CC(=O)OC(C)(C)C)c1nnc(C)n1-2
# In short: as §1
# [5] = compound: c1ccc([C@@H]2C[C@H]2NC2CCNCC2)cc1
# In short: as §1
# UniProt Q9Y297, sequence (Q9Y297 whole entry, looked up): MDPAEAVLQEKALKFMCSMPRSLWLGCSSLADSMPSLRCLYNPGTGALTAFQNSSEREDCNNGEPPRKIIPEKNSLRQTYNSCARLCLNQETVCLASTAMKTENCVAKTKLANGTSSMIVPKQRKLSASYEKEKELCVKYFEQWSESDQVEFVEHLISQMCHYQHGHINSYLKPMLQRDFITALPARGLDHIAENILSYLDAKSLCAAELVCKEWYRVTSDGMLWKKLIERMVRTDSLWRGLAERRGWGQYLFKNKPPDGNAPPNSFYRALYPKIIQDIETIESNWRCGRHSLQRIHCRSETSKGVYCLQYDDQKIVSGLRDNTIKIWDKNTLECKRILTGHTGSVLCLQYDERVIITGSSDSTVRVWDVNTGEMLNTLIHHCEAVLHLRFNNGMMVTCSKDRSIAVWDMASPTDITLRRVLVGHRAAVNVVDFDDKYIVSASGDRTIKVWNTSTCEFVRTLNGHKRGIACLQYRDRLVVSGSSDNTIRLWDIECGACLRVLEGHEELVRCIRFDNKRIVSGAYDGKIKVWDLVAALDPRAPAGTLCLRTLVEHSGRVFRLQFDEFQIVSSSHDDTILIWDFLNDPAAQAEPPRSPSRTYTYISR
# UniProt P49069, sequence (P49069 whole entry, looked up): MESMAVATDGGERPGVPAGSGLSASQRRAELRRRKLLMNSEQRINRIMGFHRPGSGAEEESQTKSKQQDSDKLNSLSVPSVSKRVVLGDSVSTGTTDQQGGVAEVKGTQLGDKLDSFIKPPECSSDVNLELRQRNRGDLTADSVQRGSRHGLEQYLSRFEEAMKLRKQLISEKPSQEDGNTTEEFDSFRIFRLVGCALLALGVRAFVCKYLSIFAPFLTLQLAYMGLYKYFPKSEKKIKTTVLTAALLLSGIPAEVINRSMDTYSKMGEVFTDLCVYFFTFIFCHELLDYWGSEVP
# UniProt Q9BRD0, sequence (Q9BRD0 whole entry, looked up): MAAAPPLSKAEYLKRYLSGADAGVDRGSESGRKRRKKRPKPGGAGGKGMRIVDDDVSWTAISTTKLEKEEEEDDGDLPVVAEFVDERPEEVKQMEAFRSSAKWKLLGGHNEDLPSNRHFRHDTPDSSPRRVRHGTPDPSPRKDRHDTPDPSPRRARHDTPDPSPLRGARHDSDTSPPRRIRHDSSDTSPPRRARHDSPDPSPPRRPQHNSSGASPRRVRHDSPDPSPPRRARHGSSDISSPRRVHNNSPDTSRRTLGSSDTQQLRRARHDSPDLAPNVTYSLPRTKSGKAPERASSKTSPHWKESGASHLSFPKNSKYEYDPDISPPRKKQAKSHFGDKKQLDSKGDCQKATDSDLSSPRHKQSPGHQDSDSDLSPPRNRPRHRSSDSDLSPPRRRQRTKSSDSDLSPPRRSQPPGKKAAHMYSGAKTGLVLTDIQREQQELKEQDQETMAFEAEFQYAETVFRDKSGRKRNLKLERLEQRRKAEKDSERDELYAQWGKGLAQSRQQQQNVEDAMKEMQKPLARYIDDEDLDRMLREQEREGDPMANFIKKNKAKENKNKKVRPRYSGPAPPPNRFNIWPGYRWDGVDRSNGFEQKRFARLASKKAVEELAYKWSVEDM
# UniProt P14635, sequence (P14635 whole entry, looked up): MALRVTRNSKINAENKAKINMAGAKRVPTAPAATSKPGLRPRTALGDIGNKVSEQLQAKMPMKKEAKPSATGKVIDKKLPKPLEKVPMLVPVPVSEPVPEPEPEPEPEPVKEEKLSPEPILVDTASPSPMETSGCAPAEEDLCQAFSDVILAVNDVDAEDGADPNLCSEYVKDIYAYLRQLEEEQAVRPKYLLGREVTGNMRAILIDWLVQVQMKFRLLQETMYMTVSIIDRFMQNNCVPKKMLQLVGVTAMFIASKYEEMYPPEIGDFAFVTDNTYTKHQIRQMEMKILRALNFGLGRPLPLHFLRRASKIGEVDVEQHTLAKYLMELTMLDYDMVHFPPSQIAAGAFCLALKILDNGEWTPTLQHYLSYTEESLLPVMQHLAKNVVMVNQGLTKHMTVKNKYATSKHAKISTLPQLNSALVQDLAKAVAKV
# UniProt P30281, sequence (P30281 whole entry, looked up): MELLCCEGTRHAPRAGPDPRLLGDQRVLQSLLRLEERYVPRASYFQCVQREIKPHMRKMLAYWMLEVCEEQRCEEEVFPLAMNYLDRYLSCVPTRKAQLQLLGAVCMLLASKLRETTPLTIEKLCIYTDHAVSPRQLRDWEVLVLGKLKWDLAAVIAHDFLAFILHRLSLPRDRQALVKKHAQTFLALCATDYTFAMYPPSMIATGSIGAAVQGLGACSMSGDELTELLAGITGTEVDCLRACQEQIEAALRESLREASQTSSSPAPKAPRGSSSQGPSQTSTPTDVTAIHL
# UniProt Q8IWZ6, sequence (Q8IWZ6 whole entry, looked up): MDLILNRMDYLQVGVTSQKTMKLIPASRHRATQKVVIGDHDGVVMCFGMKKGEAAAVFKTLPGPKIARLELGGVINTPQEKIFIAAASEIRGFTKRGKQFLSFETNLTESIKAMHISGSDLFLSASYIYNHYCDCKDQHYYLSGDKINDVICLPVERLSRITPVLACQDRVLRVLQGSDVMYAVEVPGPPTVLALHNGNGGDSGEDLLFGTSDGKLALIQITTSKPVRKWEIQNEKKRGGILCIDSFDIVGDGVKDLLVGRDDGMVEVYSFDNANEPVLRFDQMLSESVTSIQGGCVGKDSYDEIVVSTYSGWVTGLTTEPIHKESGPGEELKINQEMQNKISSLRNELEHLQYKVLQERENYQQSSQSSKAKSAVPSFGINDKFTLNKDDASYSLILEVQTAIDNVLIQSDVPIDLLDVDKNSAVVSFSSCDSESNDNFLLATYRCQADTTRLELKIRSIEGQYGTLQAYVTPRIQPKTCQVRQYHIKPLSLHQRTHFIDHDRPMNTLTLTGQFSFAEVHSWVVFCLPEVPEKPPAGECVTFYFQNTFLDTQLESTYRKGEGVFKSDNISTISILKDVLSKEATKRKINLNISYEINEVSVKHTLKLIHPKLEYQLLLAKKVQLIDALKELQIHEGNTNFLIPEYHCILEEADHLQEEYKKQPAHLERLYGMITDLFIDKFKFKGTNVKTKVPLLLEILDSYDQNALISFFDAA
# UniProt O95260, sequence (O95260 whole entry, looked up): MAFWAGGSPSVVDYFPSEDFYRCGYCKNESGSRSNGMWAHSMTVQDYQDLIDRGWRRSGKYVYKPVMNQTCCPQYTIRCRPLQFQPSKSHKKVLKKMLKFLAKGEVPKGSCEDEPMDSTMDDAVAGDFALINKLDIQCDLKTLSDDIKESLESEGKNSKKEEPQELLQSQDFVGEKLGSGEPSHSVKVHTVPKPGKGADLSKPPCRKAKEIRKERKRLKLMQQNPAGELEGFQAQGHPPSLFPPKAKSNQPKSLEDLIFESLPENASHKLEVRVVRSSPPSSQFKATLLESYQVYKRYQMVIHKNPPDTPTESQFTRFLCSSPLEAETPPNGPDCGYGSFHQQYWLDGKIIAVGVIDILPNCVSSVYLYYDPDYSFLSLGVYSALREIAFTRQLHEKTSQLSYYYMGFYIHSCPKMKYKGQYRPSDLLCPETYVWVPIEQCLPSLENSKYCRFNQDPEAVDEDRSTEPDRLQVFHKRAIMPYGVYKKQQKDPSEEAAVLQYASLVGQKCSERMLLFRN
# UniProt Q8IYX8, sequence (Q8IYX8 whole entry, looked up): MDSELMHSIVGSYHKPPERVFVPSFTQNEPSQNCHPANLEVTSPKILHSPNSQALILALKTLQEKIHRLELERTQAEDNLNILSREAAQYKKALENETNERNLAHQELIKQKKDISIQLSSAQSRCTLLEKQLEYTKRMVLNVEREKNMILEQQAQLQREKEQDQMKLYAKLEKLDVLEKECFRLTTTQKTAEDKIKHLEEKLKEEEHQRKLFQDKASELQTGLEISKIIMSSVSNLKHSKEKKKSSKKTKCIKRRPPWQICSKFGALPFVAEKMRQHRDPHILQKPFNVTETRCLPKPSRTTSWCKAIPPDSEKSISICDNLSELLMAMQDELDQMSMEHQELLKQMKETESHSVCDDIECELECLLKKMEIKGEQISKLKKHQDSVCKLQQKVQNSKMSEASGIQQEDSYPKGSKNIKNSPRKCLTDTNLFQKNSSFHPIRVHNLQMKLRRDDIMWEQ
# UniProt Q6P4H8, sequence (Q6P4H8 whole entry, looked up): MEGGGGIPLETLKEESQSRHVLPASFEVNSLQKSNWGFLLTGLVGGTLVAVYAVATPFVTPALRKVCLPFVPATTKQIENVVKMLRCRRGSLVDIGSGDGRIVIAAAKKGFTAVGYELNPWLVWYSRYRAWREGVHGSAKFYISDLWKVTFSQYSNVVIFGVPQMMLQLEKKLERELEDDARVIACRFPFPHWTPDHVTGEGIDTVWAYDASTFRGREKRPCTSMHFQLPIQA
# UniProt Q92879, sequence (Q92879 whole entry, looked up): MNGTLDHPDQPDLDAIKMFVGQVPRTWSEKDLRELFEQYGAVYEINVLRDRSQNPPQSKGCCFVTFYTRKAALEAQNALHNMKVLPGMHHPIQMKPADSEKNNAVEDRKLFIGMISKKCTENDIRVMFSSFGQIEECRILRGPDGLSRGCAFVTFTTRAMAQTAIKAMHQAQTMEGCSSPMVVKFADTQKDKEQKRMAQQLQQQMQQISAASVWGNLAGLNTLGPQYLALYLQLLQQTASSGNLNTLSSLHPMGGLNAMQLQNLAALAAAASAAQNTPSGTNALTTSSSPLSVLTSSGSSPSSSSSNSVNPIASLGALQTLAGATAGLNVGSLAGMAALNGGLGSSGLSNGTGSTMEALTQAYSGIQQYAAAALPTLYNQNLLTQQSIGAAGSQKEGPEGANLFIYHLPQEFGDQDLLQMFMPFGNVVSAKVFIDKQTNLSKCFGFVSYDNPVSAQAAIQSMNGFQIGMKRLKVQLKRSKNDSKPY
# UniProt P0DMB2, sequence (P0DMB2 whole entry, looked up): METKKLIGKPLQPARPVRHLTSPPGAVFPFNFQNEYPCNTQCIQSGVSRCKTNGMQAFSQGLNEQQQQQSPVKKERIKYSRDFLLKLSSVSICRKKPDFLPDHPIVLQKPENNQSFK
Target,log2 fold change [1],log2 fold change [2],log2 fold change [3],log2 fold change [4],log2 fold change [5]
CHAF1A (UniProt Q13111),-0.099,0.136,0.041,0.017,0.022
BRD4 (UniProt O60885),0.022,0.868 (active),0.003,0.415 (active),-0.015
CCNB1 (UniProt P14635),-0.019,0.063,0.038,-0.032,0.036
CELF1 isoform 4 (UniProt Q92879),0.04,-0.005,0.07,0.044,0.144
CAMLG (UniProt P49069),0.058,0.003,0.018,0.05,0.074
ATP13A1 (UniProt Q9HD20),0.006,-0.001,0.079,0.064,0.03
CEP120 (UniProt Q8N960),-0.074,0.097,0.145,-0.169,0.184
CDKN1B (UniProt P46527),0.059,-0.038,0.146,0.101,0.02
C8orf37 (UniProt Q96NL8),0.072,-0.08,-0.094,-0.008,0.141
BSDC1 (UniProt Q9NW68),0.155,-0.025,0.021,-0.004,-0.026
CES2 isoform 4 (UniProt O00748),0.129,0.159,-0.089,0.093,-0.07
CEP57L1 (UniProt Q8IYX8),-0.078,0.115,–,0.143,0.099
CAD (UniProt H7BZB3),–,–,-0.011,–,-0.003
BTRC (UniProt Q9Y297),0.024,-0.042,-0.003,–,-0.048
CEP295 isoform 3 (UniProt Q9C0D2),-0.154,0.045,–,–,0.024
CAPNS1 (UniProt K7ES78),–,–,-0.094,-0.216,–
CCND3 (UniProt P30281),0.043,0.051,–,0.036,-0.023
B3GALT6 (UniProt Q96L58),0.055,0.041,–,0.269,–
CDC25A (UniProt P30304),–,–,–,-0.064,–
BUD13 (UniProt Q9BRD0),-0.037,0.068,–,-0.162,0.029
ATE1 (UniProt O95260),0,0.07,–,–,-0.125
CACUL1 (UniProt Q86Y37),–,–,-0.046,0.088,0.111
BAHCC1 (UniProt Q9P281),–,–,0.011,-0.187,-0.696 (active)
ATPSCKMT (UniProt Q6P4H8),0.111,-0.006,–,0.023,–
C15orf39 (UniProt Q6ZRI6),-0.095,0.049,–,0.032,0.161
BBS7 (UniProt Q8IWZ6),–,–,0.035,-0.358,0.181
ATG4D (UniProt Q86TL0),-0.011,0.057,–,0.041,–
CARHSP1 (UniProt H3BNU9),-0.034,-0.224,–,–,0.094
CENPV (UniProt Q7Z7K6),0.059,-0.217,-0.201,–,0.166
C8orf88 (UniProt P0DMB2),0.033,0.051,–,0.051,-0.002
